# Assay results from the supplement of paper PMC12494721.
# Where a name gives a salt, the structure may show the parent alone.
# Key:
# Details in all cases: incubation time: 27 h, anaerobic, 37 °C;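 for the amine columns active = adjusted P below 0.05 in both replicates with a change the same way and a mean fold change under 0.8 or over 1.25; inactive = the rest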
# [1] = system: Clostridium sporogenes DSM 1664; assay: growth (OD595) fold change vs plate DMSO controls (fold change (ratio)); higher = more growth
# In short: (§1)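 Each value is the mean of 2 biological replicates, and fold changes above 1.5 were set to NA. The underlying readings were taken at 595 nm from shaken anaerobic mGAM cultures in 96-well plates after 27 h at 37 °C. They were blank-subtracted, corrected for compound background using 20 µM compound solutions in water, and converted to OD with a calibration factor of 5. Growth is the fold change relative to the median of the plate DMSO controls.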
# [2] = system: Escherichia coli IAI1; assay: as above
# In short: as §1
# [3] = system: Klebsiella aerogenes DSM 30053; assay: as above
# In short: as §1
# [4] = system: Ruminococcus gnavus DSM 108212; assay: as above
# In short: as §1
# [5] = system: Klebsiella aerogenes DSM 30053; assay: fold change of Histamine concentration vs plate DMSO controls (fold change (ratio)); higher = more amine produced, active = hit call of the paper (significant change in both replicates, either direction)
# In short: (§2)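 Anaerobic mGAM cultures of four gut bacterial strains were grown at 37 °C for 27 h in 80 µL wells, starting at OD 0.1 before 1:1 dilution. Compounds were at 20 µM final (sweeteners 50 µM). Whole cultures were extracted with cold acetonitrile/methanol containing 0.1% formic acid and centrifuged. Amines were quantified by LC–triple-quadrupole MS (dynamic MRM) against external calibration curves and drift-corrected within batch. Each value is the fold change versus plate DMSO controls, averaged over 2 biological replicates.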
# [6] = system: Clostridium sporogenes DSM 1664; assay: fold change of Tryptamine concentration vs plate DMSO controls (fold change (ratio)); higher = more amine produced, active = hit call of the paper (significant change in both replicates, either direction)
# In short: as §2
# [7] = system: Ruminococcus gnavus DSM 108212; assay: as above
# In short: as §2
# [8] = system: Escherichia coli IAI1; assay: fold change of Putrescine concentration vs plate DMSO controls (fold change (ratio)); higher = more amine produced, active = hit call of the paper (significant change in both replicates, either direction)
# In short: as §2
# [9] = system: Klebsiella aerogenes DSM 30053; assay: as above
# In short: as §2
# [10] = system: Escherichia coli IAI1; assay: fold change of Cadaverine concentration vs plate DMSO controls (fold change (ratio)); higher = more amine produced, active = hit call of the paper (significant change in both replicates, either direction)
# In short: as §2
# [11] = system: Klebsiella aerogenes DSM 30053; assay: as above
# In short: as §2
# [12] = system: Ruminococcus gnavus DSM 108212; assay: fold change of 2-Phenylethylamine concentration vs plate DMSO controls (fold change (ratio)); higher = more amine produced, active = hit call of the paper (significant change in both replicates, either direction)
# In short: as §2
SMILES,growth [1],growth [2],growth [3],growth [4],fold change of Histamine concentration [5],fold change of Tryptamine concentration [6],fold change of Tryptamine concentration [7],fold change of Putrescine concentration [8],fold change of Putrescine concentration [9],fold change of Cadaverine concentration [10],fold change of Cadaverine concentration [11],fold change of 2-Phenylethylamine concentration [12]
CO[C@H]1/C=C/O[C@@]2(C)Oc3c(C)c(O)c4c(O)c(c(/C=N/N5CCN(C)CC5)c(O)c4c3C2=O)NC(=O)/C(C)=C\C=C\[C@H](C)[C@H](O)[C@@H](C)[C@@H](O)[C@@H](C)[C@H](OC(C)=O)[C@@H]1C [Rifampicin] (20 µM),0.000637,0.224,0.627,0.187,0.732 (inactive),0.0227 (active),0.145 (active),0.718 (active),0.768 (inactive),1.14 (inactive),1.06 (inactive),0.131 (active)
N[C@@H](Cc1cc(I)c(Oc2ccc(O)c(I)c2)c(I)c1)C(=O)O [Liothyronine] (20 µM),0.986,0.992,1.03,1.09,0.981 (inactive),0.991 (inactive),0.88 (inactive),0.906 (inactive),0.99 (inactive),1.02 (inactive),0.993 (inactive),0.88 (inactive)
OC[C@@H](O)[C@@H](O)[C@H](O)[C@@H](O)CO [Sorbitol] (50 µM),1.06,0.929,0.967,1.1,1.03 (inactive),0.988 (inactive),0.966 (inactive),0.923 (inactive),0.869 (inactive),1.1 (inactive),1.06 (inactive),0.959 (inactive)
CN(Cc1cnc2nc(N)nc(N)c2n1)c1ccc(C(=O)N[C@@H](CCC(=O)O)C(=O)O)cc1 [Amethopterin] (20 µM),1.08,1.02,1.09,1.42,0.922 (inactive),0.975 (inactive),0.892 (inactive),1 (inactive),1 (inactive),1 (inactive),1.02 (inactive),0.832 (inactive)
Brc1c(NC2=NCCN2)ccc2nccnc12 [Brimonidine L-tartrate] (20 µM),0.988,1.06,0.999,1.03,0.928 (inactive),1.07 (inactive),0.885 (inactive),0.973 (inactive),0.971 (inactive),0.919 (inactive),1.06 (inactive),1.05 (inactive)
O=C1OC(CN2CCOCC2)CN1/N=C/c1ccc([N+](=O)[O-])o1 (stereo not given) [Furaltadone hydrochloride] (20 µM),0.861,1.04,0.945,0.987,0.938 (inactive),0.89 (inactive),0.852 (inactive),0.777 (inactive),0.939 (inactive),1.7 (active),1.01 (inactive),0.929 (inactive)
CN(C)CC/C=C1/c2ccccc2Sc2ccc(Cl)cc21 [Chlorprothixene hydrochloride] (20 µM),1.03,0.991,1.01,0.904,0.956 (inactive),0.997 (inactive),0.87 (inactive),0.959 (inactive),0.996 (inactive),1.03 (inactive),1.02 (inactive),0.942 (inactive)
Cc1ccc(-c2cc(C(F)(F)F)nn2-c2ccc(S(N)(=O)=O)cc2)cc1 [Celecoxib] (20 µM),0.912,1.03,1,1.11,1.09 (inactive),0.967 (inactive),0.927 (inactive),1.03 (inactive),0.991 (inactive),1.06 (inactive),0.99 (inactive),0.87 (inactive)
O=C1[C@@H]2[C@H]3CC[C@H](C3)[C@@H]2C(=O)N1CCCCN1CCN(c2ncccn2)CC1 [Tandospirone] (20 µM),0.973,1.04,1.03,1.06,0.981 (inactive),0.992 (inactive),1.01 (inactive),0.989 (inactive),0.995 (inactive),1 (inactive),0.997 (inactive),1.06 (inactive)
Cc1ncc(CO)c(CO)c1O [Pyridoxine hydrochloride] (20 µM),1.06,0.974,1.06,1.01,0.916 (inactive),1.05 (inactive),1.02 (inactive),0.925 (inactive),0.989 (inactive),1.06 (inactive),1.02 (inactive),1.01 (inactive)
CC(C)(C)NC[C@@H](O)COc1cccc2c1CCCC2=O [(+) Levobunolol hydrochloride] (20 µM),1.08,0.974,1.11,0.903,0.936 (inactive),1.05 (inactive),1.04 (inactive),1.04 (inactive),0.985 (inactive),0.994 (inactive),0.999 (inactive),1.02 (inactive)
COc1ccc2c3c1O[C@H]1C[C@@H](O)C=C[C@@]31CCN(C)C2 [Galanthamine hydrobromide] (20 µM),0.93,1.06,1.04,0.846,1.01 (inactive),1.01 (inactive),1.01 (inactive),1.03 (inactive),1 (inactive),0.979 (inactive),0.999 (inactive),1 (inactive)
C[C@]12C[C@H](O)[C@H]3[C@@H](CCC4=CC(=O)CC[C@@]43C)[C@@H]1CC[C@@H]2C(=O)CO [Corticosterone] (20 µM),0.994,1.05,1.07,1.11,0.992 (inactive),0.971 (inactive),0.998 (inactive),1.05 (inactive),0.99 (inactive),1.01 (inactive),1 (inactive),1.04 (inactive)
O=C(O)Cc1sc(-c2ccccc2)nc1-c1ccc(Cl)cc1 [Fentiazac] (20 µM),1.09,1.06,1.06,0.808,0.945 (inactive),0.999 (inactive),0.966 (inactive),1.04 (inactive),0.971 (inactive),0.966 (inactive),1.03 (inactive),1.06 (inactive)
CCc1nc(N)nc(N)c1-c1ccc(Cl)cc1 [Pyrimethamine] (20 µM),1.05,0.96,0.961,1.17,1.07 (inactive),1.01 (inactive),0.912 (inactive),0.792 (inactive),0.977 (inactive),1.32 (active),0.989 (inactive),0.819 (inactive)
CCC(NC(C)C)C(O)c1ccc(O)c2[nH]c(=O)ccc12 (stereo not given) [Procaterol hydrochloride] (20 µM),1.07,1.02,1.03,1.02,1.01 (inactive),1.02 (inactive),1.1 (inactive),0.978 (inactive),0.949 (inactive),0.922 (inactive),1.06 (inactive),1.14 (inactive)
COc1cc([C@@H]2c3cc4c(cc3[C@@H](O[C@@H]3O[C@@H]5CO[C@@H](C)O[C@H]5[C@H](O)[C@H]3O)[C@H]3COC(=O)[C@H]23)OCO4)cc(OC)c1O [Etoposide] (20 µM),0.285,1.05,1.2,0.101,0.858 (inactive),0.403 (active),0.248 (active),1.08 (inactive),0.982 (inactive),0.966 (inactive),1.03 (inactive),0.236 (active)
CC1(C)S[C@@H]2[C@H](NC(=O)Cc3ccccc3)C(=O)N2[C@H]1C(=O)O [Benzylpenicillin sodium] (20 µM),0,1.19,1.1,0,1.06 (inactive),0.05 (active),0.0412 (active),1.09 (inactive),1.04 (inactive),1.56 (active),1.03 (inactive),0.0471 (active)
Clc1ccc2c(c1)C(N1CCNCC1)=Nc1ccccc1O2 [Amoxapine] (20 µM),1.21,1.03,1.01,1.37,0.961 (inactive),0.943 (inactive),0.983 (inactive),0.994 (inactive),0.974 (inactive),1.02 (inactive),1 (inactive),0.952 (inactive)
O=C(O)CNC(=O)c1ccccc1 [Hippuric acid] (20 µM),1.12,1.02,1.02,1.05,1.03 (inactive),1.05 (inactive),1.08 (inactive),0.979 (inactive),0.997 (inactive),0.94 (inactive),1.01 (inactive),1.09 (inactive)
COCCCOc1cc(C[C@@H](C[C@H](N)[C@@H](O)C[C@H](C(=O)NCC(C)(C)C(N)=O)C(C)C)C(C)C)ccc1OC [Aliskiren hemifumarate] (20 µM),1.02,0.992,1,0.808,1.06 (inactive),1 (inactive),1.04 (inactive),1 (inactive),1.02 (inactive),1 (inactive),0.987 (inactive),1.05 (inactive)
CCCCCCNC(=O)n1cc(F)c(=O)[nH]c1=O [Carmofur] (20 µM),0.985,0.886,0.963,0.862,0.726 (active),0.872 (inactive),0.983 (inactive),0.508 (active),0.936 (inactive),0.91 (inactive),0.974 (inactive),1.01 (inactive)
CCOc1ccccc1OCCN[C@H](C)Cc1ccc(OC)c(S(N)(=O)=O)c1 [(R)-Tamsulosin hydrochloride] (20 µM),0.839,0.964,1.03,1.01,0.94 (inactive),0.98 (inactive),1.02 (inactive),1 (inactive),1.01 (inactive),1.01 (inactive),1 (inactive),0.976 (inactive)
Cc1cn([C@H]2C[C@H](N=[N+]=[N-])[C@@H](CO)O2)c(=O)[nH]c1=O [Zidovudine] (20 µM),0.921,0.825,0.946,1.45,1.12 (inactive),1.04 (inactive),1.02 (inactive),0.549 (inactive),1.07 (inactive),1.79 (inactive),0.981 (inactive),1.11 (inactive)
CCOC(=O)n1ccn(C)c1=S [Carbimazole] (20 µM),0.973,1.11,0.979,1.08,1.04 (inactive),0.937 (inactive),1.01 (inactive),1.09 (inactive),1.03 (inactive),0.98 (inactive),1 (inactive),1.01 (inactive)
